KCNH2 WT inh = blocks the wildtype human KCNH2 potassium channel; Q12809; U2OS, BacMam KCNH2, thallium flux FluxOr; hits give low values; activity change, % at 1.84 µM; 340,000 tested, 0.37% active; AID 720551;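 active = maximum activity change below -70%; inconclusive = maximum activity change between -70% and -50%; inactive = maximum activity change above -50%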
Target sequence (Q12809 whole entry, looked up): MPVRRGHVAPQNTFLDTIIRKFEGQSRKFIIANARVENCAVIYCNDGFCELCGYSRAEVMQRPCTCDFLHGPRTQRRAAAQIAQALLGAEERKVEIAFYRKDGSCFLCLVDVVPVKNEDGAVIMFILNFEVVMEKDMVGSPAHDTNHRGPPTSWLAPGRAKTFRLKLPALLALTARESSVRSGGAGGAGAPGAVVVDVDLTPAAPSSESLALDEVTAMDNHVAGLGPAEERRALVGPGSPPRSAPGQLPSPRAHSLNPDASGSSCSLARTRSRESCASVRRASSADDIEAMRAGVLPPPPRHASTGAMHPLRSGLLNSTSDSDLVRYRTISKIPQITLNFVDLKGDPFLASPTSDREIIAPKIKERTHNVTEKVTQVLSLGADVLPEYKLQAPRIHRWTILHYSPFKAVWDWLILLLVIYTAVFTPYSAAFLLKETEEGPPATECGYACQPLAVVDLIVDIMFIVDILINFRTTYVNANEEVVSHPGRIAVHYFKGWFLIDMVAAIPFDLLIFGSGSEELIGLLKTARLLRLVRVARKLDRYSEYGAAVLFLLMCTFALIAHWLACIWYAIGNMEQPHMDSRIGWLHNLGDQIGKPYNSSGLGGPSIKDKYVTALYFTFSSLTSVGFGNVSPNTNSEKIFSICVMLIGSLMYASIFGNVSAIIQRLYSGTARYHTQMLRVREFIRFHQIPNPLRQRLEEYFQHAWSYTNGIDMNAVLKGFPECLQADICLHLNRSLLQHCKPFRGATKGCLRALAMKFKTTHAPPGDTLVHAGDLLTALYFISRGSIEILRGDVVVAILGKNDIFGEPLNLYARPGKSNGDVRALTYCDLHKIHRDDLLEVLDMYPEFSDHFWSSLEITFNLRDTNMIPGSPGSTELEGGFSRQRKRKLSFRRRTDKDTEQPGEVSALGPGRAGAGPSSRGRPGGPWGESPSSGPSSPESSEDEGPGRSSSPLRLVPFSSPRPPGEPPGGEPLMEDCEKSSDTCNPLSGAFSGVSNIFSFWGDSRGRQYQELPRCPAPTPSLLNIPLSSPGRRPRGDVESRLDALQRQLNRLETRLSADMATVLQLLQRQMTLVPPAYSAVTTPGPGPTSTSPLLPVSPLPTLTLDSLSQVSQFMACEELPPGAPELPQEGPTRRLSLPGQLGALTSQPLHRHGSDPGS
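U2OS cells were transduced with wild-type KCNH2 virus (2.03 x 10^8 / mL) for 4 h at room temperature, then cultured overnight at 37 C. Thallium flux was read with FluxOr dye. Rate constants were normalized to DMSO controls.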
USP1-UAF1 inh = blocks the human USP1/UAF1 deubiquitinase complex; O94782; recombinant USP1/UAF1, Ub-Rhodamine cleavage fluorescence; Potency, µM (doses to about 57.1 µM), for inactives: at the top dose activity change, negative = inhibition, most hits filed as inhibitors; 390,000 tested, 0.23% active; active = well fitted inhibition curve with a large enough effect; inconclusive = small, poorly fitted or top-dose-only effect; inactive = no such curve, though single readings can be large or run the other way; note: potency is the fitted concentration of half-maximal effect; nearly all actives have a fitted effect of over 60% in size
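High-throughput fluorogenic screen: 1nM USP1/UAF1 complex, Ub-Rho substrate 150nM final, 50mM HEPES pH 7.8 with 0.5mM EDTA, 0.1 mg/ml BSA, 1mM TCEP and 0.01% Tween-20.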
FBPA coupling cs = counter-screen for Giardia aldolase inhibitors: coupling enzyme system | 290,000 tested, 0.67% active | activity change, negative = inhibition, % at 58.2 µM, hits read low | coupling enzyme system counterscreen, AmpLite Red fluorescence; in the data active = activity change below about -30%
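Counterscreen lacking aldolase: glyceraldehyde-3-phosphate coupling-enzyme reagent preincubated 10 min at RT with compound (at 57.5 uM final), then substrate/coupling system with AmpLite Red added; fluorescence read at 525/598 nm after 20 min RT.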
Giardia kill = Giardia lamblia killing | Giardia lamblia trophozoite viability | activity change, % at 7.66 µM, hits read low | AID 540267 | 340,000 tested, 0.15% active; in the data active = activity change below about -80%; inconclusive = between about -30% and that limit;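 note: parasites exposed to compound for two days anaerobically before the ATP read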
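Killing of trophozoites was scored by loss of ATP luminescence after a 48 hrs anaerobic exposure to compounds at 37 deg C, using 100 cells per well.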
KCNH2 3.1 inh = blocks the human KCNH2 3.1 channel isoform; U2OS KCNH2 3.1, thallium flux FluxOr; hits give low values; 340,000 tested, 0.95% active; AID 720553; activity change, % (tested at about 1.8 µM);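 active = maximum activity change below -70%; inconclusive = maximum activity change from -70% to -50%; inactive = maximum activity change above -50%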;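 note: thallium influx rate constant from kinetic fluorescence after stimulation buffer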
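FluxOr-based Tl+ influx in U2OS cells transduced with KCNH2 3.1 virus; rate constants normalized to DMSO controls.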
Active calls of the source: *; ? = inconclusive; nt = not tested or not shown. In the library only some 1.7% were active in any assay of this set; here they are far more common. % is set by controls: 0 for no effect and ±100 for the full control effect.

SMILES	KCNH2 WT inh	USP1-UAF1 inh	FBPA coupling cs	Giardia kill	KCNH2 3.1 inh
CCC(C)NC(=O)c1ccc2nc(-c3ccco3)c(-c3ccco3)nc2c1 (configuration not stated)	nt	nt	nt	-9	nt
CCc1ccccc1NC(=O)c1ccc(CN2C(=O)CCn3nc(C)cc32)cc1	nt	2%	nt	nt	nt
CC(=O)Nc1ccn(C2OC(C(COC(C)=O)NC(=O)C3CCCN3C(=O)OC(C)(C)C)C(OC(C)=O)C2OC(C)=O)c(=O)n1 (configuration not stated)	nt	nt	2	3	nt
NS(=O)(=O)c1ccc(NC2=CC(=O)C(=O)c3ccccc32)cc1	18	8.9µM*	-71*	-21	-15
CS(=O)(=O)n1nc(-c2ccc(Cl)cc2)nc1N	-7	?	-7	-3	-2
N#CC(C#N)=C1C=C2C=C(N3CCCCC3)CCC2CC1 (configuration not stated)	?	?	2	-1	-89*
Cc1ccc(C(=O)NC(=O)OCCn2c(C)cnc2[N+](=O)[O-])cc1	5	-6%	0	-88*	4
COCCn1c(CNC(=O)c2cc([N+](=O)[O-])ccc2Cl)nc2cccnc21	nt	-18%	nt	nt	nt
COc1cccc(CN2CC(C(=O)NCCCc3ccc(C)cc3)CCC2=O)c1 (configuration not stated)	7	-19%	6	14	-86*
COc1ccc(C(CCNCc2ccc(F)cc2)c2ccc(F)cc2)cc1 (configuration not stated)	?	1%	1	9	-6
ON(Cc1c(F)cccc1Cl)Cc1c(F)cccc1Cl	1	-8%	-3	1	-114*
Cc1cc(NC(=O)CSc2nc3c([nH]c4ccccc43)c(=O)n2-c2cccc(Cl)c2)no1	nt	-14%	nt	nt	nt
Cc1cc(C)c2[nH]c(=O)c(CN(Cc3ccco3)C(=S)NCC3CCCO3)cc2c1 (configuration not stated)	-6	-24%	0	9	-7
CC(=O)OCc1cnc(C)c2oc(=O)c(C(=O)Nc3cccc(F)c3)cc12	nt	-10%	nt	nt	nt
COc1ccc(Nc2ccc3c(c2)=NC2(CCCCC2)[N+]=3[O-])cc1	8	?	-48*	1	1
Cc1ccc2oc(=O)n(CCNC(=O)Nc3ccc(C)c(F)c3)c2c1	nt	9%	nt	nt	nt
O=C(Cn1[nH]c(=O)c2ccccc2c1=O)NNC(=O)c1ccccc1	-270*	-20%	4	10	18
CCCC(C)C(=O)Nc1cccc(NC(C)=O)c1 (configuration not stated)	-21	-14%	-1	-8	-92*
CCO/C=C/C(O)(CNC(=O)c1ccc(C(C)(C)C)cc1)C(F)(F)F (configuration not stated)	6	-20%	-12	6	-72*
COc1ccc(NC(=O)CC2C(=O)N(c3ccc(OC)cc3)C(=O)N2C(C)C)cc1 (configuration not stated)	-30	-12%	0	3	-82*
COC(=O)c1ccc2c(c1)N(Cc1ccc(F)cc1)C(=O)c1ccccc1S2	nt	-32%	nt	nt	nt
COc1cc(CN2CCN(C(O)(c3ccccc3)c3ccccc3)CC2)cc(OC)c1OC	32	-10%	-2	-15	-75*
O=C(Nc1ccccn1)c1nc(-c2ccccc2)n(-c2ccccc2)n1	10	-19%	-2	9	18
CC(C)OC(=O)c1c2c(n3ccccc13)C(=O)c1ccccc1C2=O	-6	28µM*	-12	-29	0
CN(C)c1cccc(C(=O)OCCCC(=O)c2ccc(F)cc2)c1	-5	-9%	nt	-3	-130*
SMILES	KCNH2 WT inh	USP1-UAF1 inh	FBPA coupling cs	Giardia kill	KCNH2 3.1 inh
CCc1ccc(-c2[nH]nc3nc(-c4ccc(OC)cc4)cc(C(=O)NCCCOC)c23)cc1	nt	-7%	nt	nt	nt
COC(=O)c1ccc(OS(=O)(=O)N(C)C)cc1	-227*	-17%	1	4	-11
CS(=O)(=O)c1cc([N+](=O)[O-])c(Sc2nc3ccccc3[nH]2)c([N+](=O)[O-])c1	-1	-2%	-41*	-7	-6
CCOC(=O)C1(CCOc2ccccc2)CCN(Cc2cccn2-c2ncccn2)CC1	-90*	-5%	4	-6	-101*
C#CCOCCOCCOCCNc1nc(N2CCN(C(=O)C(Cc3cc4ccccc4[nH]3)n3cc(C(N)C(C)CC)nn3)CC2)nc(N2CCN(C(=O)C(Cc3cc4ccccc4[nH]3)n3cc(C(N)C(C)CC)nn3)CC2)n1 (configuration not stated)	-9	?	-16	-23	-7
Cc1ccc(-c2onc(C)c2C)cc1S(=O)(=O)NC1CCC(C)CC1 (configuration not stated)	nt	-20%	nt	nt	nt
CCCSc1cc(N2CCN(C)CC2)nc(-c2ccc(OC)cc2)n1	-26	-14%	1	-1	-71*
